The text below walks through data of PubChem BioAssay AID624330 (Southern Research Specialized Biocontainment Screening …, 2012).

For orientation: inhibition means the change of the read-out against control, counted positive when it falls.

Several values for one entry are separate records, joined by “and”; a condition that tells them apart may be missing. Equal values may be shown once. Hit rate of the full screen: of about 340,000 compounds, about 2,100 (0.62%) were called active. These entries were drawn from the full list. Measured potencies and affinities stand elsewhere. Unmarked numbers belong to inactive results.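 How the source made its calls: active means first-screen hits whose inhibition reached a set limit at any dose in the follow-up dose series; inconclusive means inhibition above the set first-screen limit but never retested; inactive means the rest.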

In this assay the target is Rac GTPase-activating protein 1 (Homo sapiens) (UniProt Q9H0H5). Put plainly: MgcRacGAP GTPase-activating activity inhibitors, confirmation, biochemical, ADP Hunter fluorescence, primary and confirmatory (AID 624330).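 Further: fluorescence reports GDP produced by GAP-driven GTP hydrolysis.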 Particulars: MgcRacGAP-stimulated Rac1 GTP hydrolysis, at 30 µM, stronger effect = higher value, GST-tagged Rac1 F28L mutant substrate.
Chain of Rac GTPase-activating protein 1 (Homo sapiens) (Q9H0H5 whole entry, looked up): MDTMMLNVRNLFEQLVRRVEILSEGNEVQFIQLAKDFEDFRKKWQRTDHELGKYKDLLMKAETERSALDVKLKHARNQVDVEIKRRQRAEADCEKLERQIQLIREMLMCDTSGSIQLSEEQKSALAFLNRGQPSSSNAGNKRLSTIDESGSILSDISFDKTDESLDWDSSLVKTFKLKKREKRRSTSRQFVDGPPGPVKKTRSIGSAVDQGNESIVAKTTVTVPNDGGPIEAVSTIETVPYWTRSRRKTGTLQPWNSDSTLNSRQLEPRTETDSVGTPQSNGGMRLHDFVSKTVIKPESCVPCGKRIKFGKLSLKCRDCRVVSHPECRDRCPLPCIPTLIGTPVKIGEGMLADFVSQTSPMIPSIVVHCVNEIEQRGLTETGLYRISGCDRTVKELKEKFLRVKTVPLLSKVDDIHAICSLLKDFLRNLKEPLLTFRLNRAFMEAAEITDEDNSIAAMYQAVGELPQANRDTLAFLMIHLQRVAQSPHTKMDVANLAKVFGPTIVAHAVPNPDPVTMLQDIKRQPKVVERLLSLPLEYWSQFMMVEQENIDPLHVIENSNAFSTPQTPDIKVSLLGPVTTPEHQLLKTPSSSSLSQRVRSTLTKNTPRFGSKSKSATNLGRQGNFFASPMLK
Regarding `COc1ccc(NC(=O)Nc2nnc(CC(=O)NCc3ccccc3)s2)cc1`, the inhibition is -13.3%.
`COc1cc(C(=O)N2CCN(c3ccc([N+](=O)[O-])cc3)CC2)ccc1OCc1c(C)noc1C`: the inhibition is 12.9%.
In the case of `COc1cc(NC(=O)Cn2cnc(S(=O)(=O)N3CCCCC3)c2)cc(OC)c1OC`, the inhibition was 1.97%.
For `O=C(NCc1ccccc1)c1cc(=O)c2ccccc2o1` the value was 3.22%; for `CSC[C@H]1CN(Cc2ccccc2)C(=O)[C@@H]1CC(=O)Nc1ccc(Br)cc1`, 11%; for `COCCCn1c(SCC(=O)NC(C)(C)C)nnc1-c1cccs1`, 9.91%.
For `O=C(N/N=C/c1ccc(C(F)(F)F)cc1)c1ccncc1` the value was 5.6%; for `Cc1ccc(Nc2ncnc3ccccc23)cc1`, 12.6%.
For `Fc1ccc(Nc2ncnc3ccccc23)cc1` the value was 9.64%.
`COc1ccc(-c2nsc(SCC(=O)NCC3CCCO3)n2)cc1` (stereo not given): the inhibition was 5.33%.
For `O=C1C2C3C=CC(CC3)C2C(=O)N1c1ccc([N+](=O)[O-])cc1` (stereo not given) the value was 12.6%.
For `COc1ccnc(NCc2cccc(C(F)(F)F)c2)c1C#N` the value was -0.963%; for `COc1cccc(Cn2nc(C(=O)O)c3ccccc3c2=O)c1`, 0.46%.
For `Cn1ccc(=O)c2cc([N+](=O)[O-])ccc21` the value was 9.86%.
As to `CCn1c2ccccc2c2cc(NC(=O)c3ccc([N+](=O)[O-])cc3)ccc21`, the inhibition was 8.32%.
For `Cc1csc(SCC(=O)NC2CCC(C)CC2)n1` (stereo not given) the value was -6.91%.
Consider `O=C(c1ccco1)N1CCN=C1SCc1cccnc1`, for which the inhibition is 4.28%.
For `CC(Oc1ccc(Cl)cc1Cl)C(=O)Nc1cccc(O)c1` (stereo not given) the value was 9.91%; for `CC(=O)Nc1ccc(NC(=O)C(C)Oc2ccc(Cl)cc2Cl)cc1` (stereo not given), 1.91%; for `CCC(=O)Nc1ccc(NC(=O)c2ccc3c(c2)OCO3)cc1`, 11.5%.
`NC(=O)c1ccc(NC(=O)COC(=O)c2ccc3c(c2)OCO3)cc1`: the inhibition was 2.24%.
For `O=C(O)[C@H]1CCCC[C@H]1C(=O)Nc1ccc(S(=O)(=O)N2CCOCC2)cc1` the value was 4.65%; for `O=C(O)C1CCCCC1C(=O)Nc1ccc(S(=O)(=O)N2CCCC2)cc1` (stereo not given), 6.7%.
For `O=C(Nc1ccc(S(=O)(=O)N2CCOCC2)cc1)c1ccc(S(=O)(=O)N2CCOCC2)cc1` the value was 0.49%; for `CCN(CC)c1ccc(NC(=O)c2ccc3c(c2)OCO3)c(C)c1`, 24.3%; for `O=C(COC(=O)c1ccc2c(c1)OCO2)Nc1ccccc1`, 4.56%.
For `CC(=O)Nc1ccc(C(=O)Nc2ccc(S(=O)(=O)N3CCOCC3)cc2)cc1` the value was -2.26%; for `CCC[C@@H](CN1CCC[C@H]1CN1C(N)=NC[C@@H]1Cc1ccccc1)N1C[C@@H]([C@H](C)CC)N(CCCC2CCCC2)C1=N`, 12.3%; for `COc1ccccc1CNC(=O)COC(=O)Cc1c[nH]c2ccccc12`, 4.99%.
Take `CC1CCCC(C)N1CCCNC(=O)CN1C(=O)c2cccnc2Oc2ccc(Cl)cc21` (stereo not given): the inhibition was 6.32%.
For `CCC(C)N1CCCCC1C(=O)Nc1c(C)cc(C)cc1C` (stereo not given) the value was 2.22%.
For `CCc1ccc(NC(=O)CCc2nc3ccccc3[nH]2)cc1` the value was 10.8%.
For `COc1ccc(Br)cc1CNc1ccccc1` the value was 26%; for `COc1ccc(Br)cc1CNc1ccc(S(N)(=O)=O)cc1`, 0.46%.
As for `CC(C)n1c(SCC(=O)Nc2nncs2)nnc1C1CC1`, the inhibition is 4.43%.
For `NC(=O)C[C@H](NC(=O)c1ccc(Cl)cc1)C(=O)OCc1ccccc1` the value was 8.75%; for `COc1cccc(NC(=O)C(=O)c2cn(CC(=O)N3CCCC3)c3ccccc23)c1`, 10%; for `CCN=c1scc(-c2ccco2)n1/N=C/c1ccc(OC)c(O)c1`, 28%.
For the compound `CCN=c1scc(-c2ccco2)n1/N=C/c1ccc(O)cc1`, the inhibition is 13.7%.
Take `CN=c1scc(-c2ccccc2F)n1/N=C/c1ccc(O)c(O)c1O`: the inhibition was -8.6%.
For `COCCN=c1scc(-c2ccco2)n1/N=C/c1ccc(O)c(O)c1O` the value was -21.8%.
`COc1ccc(O)c(/C=N/n2c(-c3ccco3)csc2=Nc2cccnc2)c1`: the inhibition was 14.5%.
For `C=CCN=c1scc(-c2ccco2)n1/N=C/c1ccc(O)c(O)c1O` the value was -25.9%; for `CCN=c1scc(-c2ccc(F)cc2)n1/N=C/c1ccccn1`, 9.08%.
As for `CC(C)n1c(-c2ccco2)csc1=Nc1cccnc1`, the inhibition is 11.3%.
Consider `CCCCc1ncc(CN2CCC(n3nccc3NC(=O)C(OC)c3ccccc3)CC2)[nH]1` (stereo not given), for which the inhibition was 8.08%.
For `O=C(CN1CCN(Cc2ccccc2)C1=O)NCc1ccc(Cl)cc1` the value was 3.73%; for `NC(=O)COc1ccc(C(=O)NCC2(N3CCOCC3)CCCCC2)cc1`, 4.65%.
For `Cc1ccc([C@H]2C[C@@H](O)[C@H](n3cc(COC(=O)c4ccccc4)nn3)CN2Cc2cccs2)cc1` the value was -0.67%.
For `COc1ccccc1NC(=O)c1ccc(NC(=O)COC(=O)c2cncc(Br)c2)cc1` the value was 5.46%; for `CC(C)CC1C(C#N)=C(N)OC2=C1C(=O)CC(c1ccccc1)C2` (stereo not given), -2.75%.
Regarding `COc1ccc(CCn2c(-c3cc([N+](=O)[O-])cc([N+](=O)[O-])c3)nc3nc4ccccc4nc32)cc1`, the inhibition is 4.41%.
For `CN(Cc1cnccn1)C(=O)C1CCC(=O)N(CCc2ccc(Cl)cc2)C1` (stereo not given) the value was 8.49%; for `COC(=O)c1ccc(OCC(O)CN2CCOCC2)cc1` (stereo not given), -9.81%.
For `COc1ccc(CCNC(=O)N2CCOCC2)cc1` the value was 14.2%; for `CN1CCN(NC(=O)NC2CCCCC2)CC1`, 2.74%.
For `COc1cc(NC(=O)c2cccs2)ccc1NC(=O)Cc1ccccc1` the value was 4.97%.
For `N#Cc1cccc(NC(=O)CNc2cccc(S(=O)(=O)N3CCCC3)c2)c1`, the inhibition was -1.55%.
For `O=C(Nc1cccc(S(=O)(=O)N2CCOCC2)c1)c1c2c(nc3ccccc13)CCC2` the value was 11.9%; for `COC(c1ccccc1)c1nnc(CCC(=O)NCc2ccc3ncccc3c2)o1` (stereo not given), 9.84%.
For `CCCN1CNC(=S)N(c2ccc(C)cc2C)C1` the value was 16.6%; for `CC(C)N(Cc1cc2ccccc2[nH]c1=O)C(=O)C(C)(C)C`, -1.34%.
For `CCOC(=O)C(Sc1cc(C)nc(N)n1)C(C)=O` (stereo not given) the value was 0.9%; for `CCc1c(C)nc(N)nc1Cl`, -2.74%.
On to `COc1cc2c(cc1OC)C(c1ccccc1)=NCC2`, for which the inhibition is 3.03%.
For `COc1cc2c(cc1OC)C(C)=NCC2` the value was 5.87%; for `Cc1cc(OCC(=O)OCC(=O)Nc2cc(S(=O)(=O)N3CCOCC3)ccc2Cl)ccc1Cl`, 2.85%; for `CCOC(=O)CN1C(=N)N(c2nc(NC(C)C)nc(NC(C)C)n2)CC1=O`, 7%.
For `CCOC(=O)Cc1csc(NC(=O)CSc2nnnn2-c2ccc(CC)cc2)n1` the value was 8.91%; for `Cc1ccc(NC(=O)CCNC(=O)Nc2ccccc2)cc1S(=O)(=O)N(C)C`, 2.28%.
For `Cc1ccc(NC(=O)CCNC(=O)c2ccccc2Cl)cc1S(=O)(=O)N(C)C` the value was 2.79%.
Consider `CN1C(=O)N(C)c2cccc3cccc1c23`, for which the inhibition was 6.07%.
Turning to `CCN1/C(=N\N)c2cccc3cccc1c23`, the inhibition was 13.1%.
As for `Cc1oc(-c2cccc(F)c2)nc1CN1CCCN(C(=O)c2ccco2)CC1`, the inhibition was 9.79%.
For `CCCCn1c(N)c(N(Cc2ccccc2OC)C(=O)C(C)Oc2ccc(Cl)cc2)c(=O)[nH]c1=O` (stereo not given) the value was 3.24%; for `Cc1ccc(S(=O)(=O)N(C)Cc2ccc(C(=O)NN=C(CC(C)C)CC(C)C)cc2)cc1`, 7.07%; for `CCn1cnc2c(Nc3cccc(Cl)c3)nc(C#N)nc21`, 12.9%.
For `O=C(NCc1ccco1)c1ccccc1` the value was 4.89%; for `O=C(NCC1CCCO1)c1ccccc1` (stereo not given), -0.11%; for `O=C(NCc1ccco1)c1cc2sccc2n1Cc1ccccc1`, 12.8%.
For `O=C(Cn1c(C(=O)NCCCN2CCOCC2)cc2sccc21)c1ccccc1` the value was 29.1%; for `CN1CCc2c(n(CC(O)CNCc3ccccc3)c3ccccc23)C1=O` (stereo not given), 8.39%.
Take `COc1cc(C(F)(F)F)c(C(=O)N(C)Cc2ccc(Cl)c(Cl)c2)cn1`: the inhibition was 5.07%.
For `O=C(CN1C(=O)c2ccccc2S1(=O)=O)Nc1ccc(S(=O)(=O)N2CCCC2)cc1` the value was -4.76%; for `O=S(=O)(c1ccc(Cl)cc1)N1CCCCCC1`, 4.19%; for `CN1CCN(S(=O)(=O)c2ccc(Cl)cc2)CC1`, 4.29% and 1.92%.
Consider `Cc1ccc(S(=O)(=O)NCCc2ccccc2)cc1`, for which the inhibition is 8.77%.
For `Cc1ccc(S(=O)(=O)N2CCC(C(=O)N3CCCC(C(F)(F)F)C3)CC2)cc1C` (stereo not given) the value was 5.5%; for `CCOC(=O)C1=C(C)N(C)C(=O)NC1c1cc2c(cc1[N+](=O)[O-])OCO2` (stereo not given), 11.2%.
For `CCOC(=O)C1=C(C)NC(=O)CC1c1cc2c(cc1Br)OCO2` (stereo not given) the value was 14.8%; for `COc1ccc(CC(Cc2ccc(OC)c(OC)c2)NC=O)cc1OC`, 8.2%.
For `O=C(Nc1ccccc1C(=O)Nc1ccccc1)c1ccco1` the value was 3.51%; for `CCOc1ccc(N2C(=O)C3C(c4ccccc4F)NN(C(=O)c4ccc(C)cc4)C3C2=O)cc1` (stereo not given), -3.94%; for `CC(=O)C1C(c2ccc([N+](=O)[O-])cc2)c2c(noc2C)CC1(C)O` (stereo not given), -3.68%.
In the case of `CC(C)(C)OC(=O)n1cc(/C=N/NC(=O)c2ccco2)c2ccccc21`, the inhibition was 6.56%.
